Only some compounds are listed: those with a hit (about 3.4% of all), similar ones and a draw of the others.
IMPase cell inh = qHTS Assay for Identifying the Cell-Membrane Permeable IMPase Inhibitors | AID 901, 2007 | Inositol monophosphatase 1 (Rattus norvegicus), P97697 | 120,000 tested, under 10 active | CHO-M1 cells, IP1 accumulation, HTRF TR-FRET ratio | inhibition (IP1 accumulation), % at 46.1 µM; active means well fitted curve in the direction sought with a large enough effect in the signal ratio, not every such curve was filed as active; inconclusive means small, poorly fitted or top-dose-only effect, or a change in a side signal; inactive means no such curve, though single readings can be large or run the other way; the % refers to the signal ratio;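 further: cells stimulated with carbachol in lithium chloride buffer; higher means more IMPase inhibition seen as more IP1 and lower FRET ratio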
Target sequence (P97697 whole entry, looked up): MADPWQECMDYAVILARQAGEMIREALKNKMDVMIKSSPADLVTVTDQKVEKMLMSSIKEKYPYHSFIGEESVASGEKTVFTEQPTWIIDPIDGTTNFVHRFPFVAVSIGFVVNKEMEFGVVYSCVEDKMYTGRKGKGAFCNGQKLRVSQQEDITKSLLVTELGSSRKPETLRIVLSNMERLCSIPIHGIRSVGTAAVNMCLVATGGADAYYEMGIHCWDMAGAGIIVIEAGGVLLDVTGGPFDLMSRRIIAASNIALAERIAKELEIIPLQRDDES
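Seeded CHO-M1 cells were dosed with compound at up to 46 uM, stimulated with carbachol for 30 min, then lysed in IP-One detection reagents. Higher IP1 lowers the TR-FRET signal.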
HttQ103 aggreg = qHTS Multiplex Assay to Identify Dual Action Probes in a Cell Model of Huntington: Aggregate Formation (GFP). PC12 HttQ103-GFP aggregates, Acumen cytometry, 40 h. Potency, µM (doses to about 46.1 µM), actives largely listed as inhibitors. 1.1% of 220,000 active. AID 1688, 2009; further: nearly all actives have a fitted effect of over 60% in size
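PC12 cells stably carrying ecdysone-inducible HTT exon 1 Q103–GFP were induced with tebufenozide (100 nM final) and treated with library compounds in titration. GFP aggregates in lysates were counted by laser scanning cytometry.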
IMPase Li cell = qHTS Assay for Identifying the Cell-Membrane Permeable IMPase Inhibitors: Potentiation with Lithium; CHO-M1 cells, IP1 TR-FRET (IP-One), carbachol + lithium; Potency, µM (doses to about 59.4 µM), most hits filed as inhibitors; 0.35% of 210,000 active; AID 1457, 2008;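 further: IP1 builds up when IMPase is blocked and the TR-FRET signal falls; nearly all actives have a fitted effect of over 50% in size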
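Readout is a homogeneous TR-FRET IP1 immunoassay (Ex 320, Em 665 and 620), where raised cytosolic IP1 lowers signal. Cells were CHO-M1 treated 30 min at 37C with test compounds plus a little lithium; AC50 values came from Hill-equation fitting.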
PNC assembly inh = High Content Assay for Compounds that inhibit the Assembly of the Perinucleolar Compartment; PC3M PTB-GFP, PNC prevalence imaging, 16 h; active compounds read low; activity change (PNC), negative = inhibition, % at 10 µM; 3.1% of 140,000 active;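 active means readout at or below -70, meaning at least 70% loss of cells showing the perinucleolar compartment, a nuclear body marking cancer cells; inconclusive means readout between -30 and a set limit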
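Compounds are pinned in duplicate onto adhered PC3M cells stably expressing GFP-tagged PTB and incubated 16 h at 37 C. Cells are then fixed, nuclei stained with Hoechst, and PNC-positive cells counted.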
HTT ATP protect = qHTS Multiplex Assay to Identify Dual Action Probes in a Cell Model of Huntington: Cytoprotection (ATP) | PC12 HTT-Q103 induced, cytoprotection, ATP luminescence, 40 h | AID 1471, 2008 | Potency, µM (top dose mostly 56.4 µM), usual class: activators | 0.14% of 230,000 active; further: nearly all actives have a fitted effect of over 45% in size
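Quantitative HTS on tebufenozide-induced (100 nM) PC12 cells expressing HTTQ103 exon 1–GFP; compounds tested as a concentration series; survival measured via cellular ATP.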
NPSR antagonist = qHTS Assay for Antagonists of the Neuropeptide S Receptor: cAMP Signal Transduction; CHO-NPSR cells, cAMP TR-FRET, antagonist mode; Potency, µM (titrated, usually from 38.3 µM), hits mostly inhibitors; 1% of 220,000 active; AID 1461, 2008; further: nearly all actives have a fitted effect of over 50% in size
Numbers stand for hits; – = inactive; ? = inconclusive; · = not tested or not shown; [ ] = remark or other dose. Unless noted, the call rests on the fitted dose curve; in most records, active means well fitted curve in the direction sought with a large enough effect; inconclusive means small, poorly fitted or top-dose-only effect, or another doubt; inactive means no such curve, though single readings can be large; an effect the other way counts as inactive or inconclusive.

SMILES | IMPase cell inh | HttQ103 aggreg | IMPase Li cell | PNC assembly inh | HTT ATP protect | NPSR antagonist
CCOC(=O)/C(C#N)=C1/C=Cc2ccccc2N1CC | – | – | – | -99 | – | –
CC(C)CN(C[C@@H](O)[C@H](Cc1ccccc1)NC(=O)O[C@H]1CO[C@H]2OCC[C@H]21)S(=O)(=O)c1ccc(N)cc1 | · | – | · | · | – | ·
CCCc1nc2oc3c(NCCOCCO)ncnc3c2c2c1COC(C)(C)C2 | – | – | – | -111 | – | –
N#Cc1cnn(CC2CCCCC2)c1N | – | – | – | -97 | – | –
CCNC(=O)COc1ccc(Br)cc1Cl | – | – | – | – | –[10 µM] | –
COc1ccc(Cc2nnc(N/N=C/c3ccc(Br)cc3)[nH]c2=O)cc1OC | · | –[9.22 µM] | · | · | –[10 µM] | –
O=C(O)C=C1C2CC3CC(C2)CC1C3 | – | – | – | -82 | – | –
Cc1cc(C(=O)NCC(c2ccco2)N(C)C)no1 (stereo not drawn) | – | – | – | -93 | –[10 µM] | –
Cc1nnc(NC(=O)c2ccc3c(c2)C(=O)N(CC2CCCO2)C3=O)s1 (stereo not drawn) | – | – | – | -90 | – | –
O=C(COC(=O)c1ccc2ncsc2c1)Nc1ncc(Cl)cc1Cl | · | – | – | -95 | –[10 µM] | –
CC(C)CO/N=C1/C[C@@H](O)[C@@H](O)[C@@H]2[C@@H]3C(=O)N(C4CCCCC4)C(=O)[C@H]3CC[C@@H]12 | · | · | · | · | –[10 µM] | ·
CCOc1ccc(OCCSc2nc3ccccc3[nH]2)cc1 | – | ? | – | -92.1 | –[10 µM] | –
Cc1ccc(CN2CCN(C/C(Cl)=C/c3ccccc3)CC2CCO)o1 (stereo not drawn) | · | –[9.22 µM] | – | · | –[10 µM] | –
O=c1cc(CN2CCN(c3ccccc3F)CC2)c2cc3c(cc2o1)CCCC3 | – | 0.63µM | – | – | 1.1µM | –
CC(C)(C)c1ccc(-c2cn(-c3ccc(Br)cc3)c3[n+]2CCCS3)cc1 | · | 1.26µM | – | · | –[10 µM] | 10µM
CCOCC(=O)Nc1ccc2c(c1)OCCO2 | – | – | – | ? | – | –
Cc1ccc(OCC(=O)Nc2ccc(N(C)C)cc2)cc1 | – | ? | – | – | – | –
CCCCNc1ccc(S(N)(=O)=O)cc1[N+](=O)[O-] | · | – | – | -113 | –[10 µM] | –
Oc1ccc(N=Nc2cccc(C(F)(F)F)c2)cc1C=Nc1ccc(N2CCOCC2)cc1 | · | – | – | – | –[10 µM] | 7.9µM
CCOC(=O)/C(=N/Nc1ccc(Cl)cc1)Sc1nnnn1-c1ccc(C)cc1 | – | 2.5µM | – | ? | –[10 µM] | –
CN1CCCC2(CCN(S(=O)(=O)c3ccccc3)CC2)C1 | · | · | – | · | – | ·
COc1ccc(NC(=O)CCC(=O)c2ccc(-c3ccccc3)cc2)cc1 | – | – | 32µM | ? | – | –
Cc1cc(NC(=O)CCC2CCCC2)no1 | – | – | – | ? | – | –
COC(=O)N[C@@H](c1cccc(F)c1)[C@@H](C)[N+](=O)[O-] | · | · | – | · | – | ·
COc1ccc(S(=O)(=O)n2nc(-c3ccc(Cl)cc3)cc2N)cc1 | · | –[9.22 µM] | · | · | –[10 µM] | –
SMILES | IMPase cell inh | HttQ103 aggreg | IMPase Li cell | PNC assembly inh | HTT ATP protect | NPSR antagonist
Cc1cccc(S(=O)(=O)NCCC(=O)OCC(=O)Nc2ccc(C#N)cc2)c1 | · | – | – | – | · | –
CCOC(=O)C(=CNc1ccc2c(c1)c1ccccc1n2CC)C(=O)OCC | · | –[9.22 µM] | · | · | –[10 µM] | ?
CS(=O)(=O)N1CCC2(CCN(c3ccccn3)CC2)CC1 | · | · | – | · | – | ·
Cc1cc(=O)oc2cc(OCC(=O)NCCc3nc4ccccc4[nH]3)ccc12 | – | – | – | -87 | – | –
Cc1ccc(NP(=O)(c2ccc(N(C)C)cc2NC(=O)c2cccs2)N2CCOCC2)cc1 (stereo not drawn) | – | – | – | – | –[10 µM] | –
CCN1CCN(Cc2c(O)ccc3c2O/C(=C\c2ccc(C)cc2)C3=O)CC1 | · | – | – | · | –[10 µM] | 10µM
COCCNc1nc(CSc2ccccc2)nc2sc(C)c(C)c12 | – | ? | · | -85.9 | –[10 µM] | –
